From PubChem
An excerpt weighted towards active compounds, which were near 4.1% of everything screened.
ssDAF12 agonist – S. stercoralis DAF-12 activation, primary screen. actives 1% (n = 370,000). HEK293 ssDAF-12/GRIP1 lit1-tk-luc reporter, luminescence; % of 3 µM dafachronic acid response. activation, % at 6.8 µM;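 active means activation above the mean over all tested compounds plus 3 SD, cut at about 0.9% in these data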;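 further: 0% = DMSO-only wells and 100% = 3 µM delta7-dafachronic acid wells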
DAX1 inh-1 – blocks DAX1 repression of SF-1 activated StAR promoter; inhibition, % at 6.8 µM; HEK293T StAR-luciferase reporter, SF-1/DAX-1 repression relief; actives 1.1% (n = 370,000);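 active means inhibition above the mean over all tested compounds plus 3 SD, cut at about 3.6% in these data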;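 further: 0% = DAX-1 cells with DMSO and 100% = cells lacking DAX-1 with DMSO; higher inhibition means more luminescence from relief of DAX-1 repression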
hgDAF-12 ag – hgDAF-12 agonism, primary luciferase screen; AID 687014; HEK293 GAL4-hgDAF12 UAS-luciferase reporter, agonist luminescence; normalized to butyrate control; actives 1.8% (n = 370,000); activation, % at 6.8 µM;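 active means activation above a cutoff set at the mean of all screened compounds plus 3 SD, cut at about 10% in these data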;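 further: 0% = DMSO wells and 100% = sodium butyrate wells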
DAX1 inh-2 – inhibitors of human orphan nuclear receptor DAX1 (NR0B1); P51843; HEK293 Gal4-DAX1 luciferase reporter, luminescence; AID 504766; actives 0.99% (n = 340,000); inhibition, % at 6.75 µM;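 active means inhibition above the mean over all tested compounds plus 3 SD, cut at about 4.2% in these data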;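 further: 0% = DAX1-transfected cells with DMSO and 100% = empty-vector control cells with DMSO; inhibition shows as a rise in luminescence from relieved DAX1 repression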
hcDAF-12 act – H. contortus DAF-12 activation, primary screen; AID 652067; HEK293 hcDAF-12 lit1-tk-luc reporter, luminescence; 0% DMSO, 100% Δ7-dafachronic acid; activation, % at 6.8 µM; actives 1.4% (n = 370,000);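 active means activation above the mean of all tested compounds plus 3 SD, cut at about 5.5% in these data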;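 further: 100% = response to 3 µM Δ7-dafachronic acid high control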
DAX1 conf – confirmation of human DAX1 (NR0B1) inhibitors; HEK293T StAR-promoter luciferase reporter, SF-1/DAX-1 repression; actives 87% (n = 2,400); inhibition, % at 6.8 µM; shares compounds with DAX1 inh-1;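 active means inhibition above the average of every tested compound plus 3 SD, cut at about 3.8% in these data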;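 further: 0% = DAX-1 cells with DMSO and 100% = no DAX-1 control cells with DMSO; active compounds raise luminescence by relieving repression of the StAR reporter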
Target sequence (P51843 whole entry, looked up): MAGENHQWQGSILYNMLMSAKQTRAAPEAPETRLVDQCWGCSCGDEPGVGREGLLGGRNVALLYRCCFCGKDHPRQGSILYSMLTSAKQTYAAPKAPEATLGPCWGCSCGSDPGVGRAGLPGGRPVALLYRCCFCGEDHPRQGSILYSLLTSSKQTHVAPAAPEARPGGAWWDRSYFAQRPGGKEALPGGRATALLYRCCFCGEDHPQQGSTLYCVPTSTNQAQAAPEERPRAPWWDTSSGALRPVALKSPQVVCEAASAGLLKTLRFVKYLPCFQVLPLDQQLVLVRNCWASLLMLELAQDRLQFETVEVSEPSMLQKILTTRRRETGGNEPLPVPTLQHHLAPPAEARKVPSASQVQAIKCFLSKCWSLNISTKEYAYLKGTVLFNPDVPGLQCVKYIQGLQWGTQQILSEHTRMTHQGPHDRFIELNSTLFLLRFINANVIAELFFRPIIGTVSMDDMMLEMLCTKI
SF1 mutant ctr – counter-screen for DAX1 inhibitors: nonselective inhibitors with SF-1 AF2 mutant; shares compounds with DAX1 inh-1; HEK293 StAR-luciferase, luminescence; inhibition, % at 6.8 µM; actives 78% (n = 2,400);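 active means inhibition above the mean of all tested compounds plus 3 SD, cut at about 3% in these data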;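 further: 0% = DAX-1 transfected cells with DMSO and 100% = cells without DAX-1 with DMSO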
* = called active by the depositor; nt = no result given.

SMILES	ssDAF12 agonist	DAX1 inh-1	hgDAF-12 ag	DAX1 inh-2	hcDAF-12 act	DAX1 conf	SF1 mutant ctr
OC(c1ccccc1)c1nc(-c2cccc(C(F)(F)F)c2)cs1 (stereo not drawn)	-1.1	0.6	1.1	nt	-1.0	nt	nt
CC(=O)NC(CC(=O)OCC(=O)NCCc1ccccc1)c1ccccc1 (stereo not drawn)	-0.7	2.0	-0.8	1.2	-0.2	nt	nt
Cc1cc(C)c(NC(=O)Nc2ccc3c(c2)OCO3)c(C)c1	0.0	4.7*	3.8	1.8	1.6	1.8	3.4*
CCOC(=O)C1=C(C(=O)OCC)C2N(Cc3ccc(Br)cc3)c3ccccc3[C@@]23C[C@@H](C(=O)OC)N(S(=O)(=O)c2ccc(OC)cc2)C3=N1 (stereo partly drawn)	0.0	1.4	1.4	nt	-2.8	nt	nt
CC(=O)c1c(C)[nH]c(C(=O)CN2C(=O)NC3(CCCCC3C)C2=O)c1C (stereo not drawn)	-1.1	1.9	1.0	0.7	-0.5	nt	nt
COc1ccc(CNC(=O)COC(=O)c2ccc(S(=O)(=O)N3CCOCC3)cc2)cc1	-1.6	-1.9	1.3	-0.6	-1.0	nt	nt
CN1CCCC1CCNC1C2CC3CC(C2)CC1C3 (stereo not drawn)	-1.0	-0.3	-0.3	0.7	0.9	nt	nt
O=C(N/N=C/c1ccc2c(c1)OCO2)c1ccccn1	-0.1	4.7*	9.9	-1.1	3.9	10.7*	2.1
O=C(CCS(=O)(=O)c1ccccc1)N1CCN(c2ccccc2F)CC1	-0.4	7.0*	12.8*	1.6	3.5	7.6*	3.1*
O=c1cc(-c2ccc(O)c(O)c2)oc2ccc3ccccc3c12	0.1	8.4*	10.4*	-3.9	3.4	1.0	-4.8
COc1cc(C(=O)Nc2ccc3c(c2)OCCO3)c(-n2cnnn2)cc1OC	-1.0	0.5	-0.9	0.7	-1.8	nt	nt
Cc1ccc(S(=O)(=O)N(C)C)cc1NC(=O)COC(=O)/C=C/c1ccc2ccccc2n1	-0.1	5.0*	3.2	0.3	1.4	1.4	0.5
CCCN(CCC)c1ncnc2c1cnn2-c1ccc(OC)cc1	0.3	5.3*	10.2	0.6	4.6	14.0*	3.1*
Cc1ccc(OCc2cc(C(=O)N3CC4C[C@@H]5CC3C[C@H](C4)C5)no2)cc1C	0.1	5.2*	11.0*	1.9	4.8	2.1	3.6*
CC(C)C1Oc2ccccc2C(=O)N(CC(=O)c2ccc3c(c2)OCCO3)C1=O (stereo not drawn)	-0.4	7.6*	3.5	3.6	3.4	13.6*	8.8*
C/C(=N/NC(=O)c1ccoc1C)c1cccs1	-0.2	7.8*	8.8	nt	4.6	12.2*	7.3*
O=C(c1cc(Br)cc(Br)c1)N1CCC(Oc2cccnc2)CC1	-1.4	0.1	-3.8	nt	-0.6	nt	nt
CCCCc1nnc(NC(=O)C2=COCCO2)s1	1.0*	7.3*	7.8	1.2	4.8	7.3*	5.6*
CS(=O)(=O)N1CCCCC1c1cc(C(=O)Nc2ccccc2)no1 (stereo not drawn)	-0.5	6.7*	11.2*	nt	2.4	7.9*	7.0*
Cc1nc2ccc(Br)cc2c2c1CC(CBr)O2 (stereo not drawn)	-0.3	0.2	-0.9	-0.7	0.5	nt	nt
CC(=O)c1cccc(NC(=O)c2ccccc2-c2ccccc2C(=O)O)c1	-1.3	-0.8	0.3	-1.2	-1.4	nt	nt
O=C(Nc1nc2ccc(F)cc2s1)C1=COCCO1	0.1	7.5*	2.8	-3.4	4.9	7.6*	3.1*
Cc1ccc(C)c(Cn2nnc(C(=O)Nc3ccc4c(c3)OCCO4)c2N)c1	-0.4	4.6*	1.3	0.3	-1.1	3.4	3.6*
C/C(=N\NC(=O)c1ccc(CN(C)S(=O)(=O)c2ccc(C)cc2)cc1)c1ccc(OC(F)F)cc1	-1.5	-0.6	1.8	0.0	-0.1	nt	nt
CCN1CCc2c(sc(NC(=O)c3ccc(S(=O)(=O)N4CC(C)OC(C)C4)cc3)c2C(N)=O)C1 (stereo not drawn)	-1.3	4.8*	2.5	-0.8	-1.4	2.0	3.7*
Cc1cccc(NS(=O)(=O)c2ccc(C(=O)NCC3(N4CCCCC4)CCCCC3)cc2)c1C	-0.5	7.3*	1.6	0.6	3.8	9.7*	6.6*
C[C@H]1[C@@H](OC(=O)NCc2ccccc2)CC[C@@]23CCCN2C(=O)CCC[C@@H]13	-0.5	nt	-3.8	nt	-1.0	nt	nt
Cc1ccc2nc(-c3ccc(F)cc3)c(Cc3cccc(Cl)c3)n2c1	0.0	9.6*	9.0	nt	2.9	7.5*	4.3*
